Common to all, as to experiment: growth (OD600 after 10 h); higher = more growth (less inhibition)
For experiment [1], the system named is E. coli TESEC Alr+ wild-type control. The settings on record: compound 0.1 mM; raw OD600 reference: median of DMSO wells 0.241, cell-free background 0.041. The procedure:
(§1)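 TESEC Mtb Alr E. coli, or the Alr+ wild-type control, in 384-well plates with Prestwick library compounds at 0.1 mM and 1% DMSO, across arabinose induction levels of 1E3 to 1E7 nM. Growth is read as OD600 after 10 h at 37 °C in triplicate biological replicates.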

Experiment [2] has as its system E. coli TESEC Mtb Alr. As to conditions: compound 0.1 mM. As to the method:
as §1

The test system of another experiment is E. coli TESEC Mtb Asd. As to conditions: compound 0.1 mM. As to the method:
(§2)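 TESEC E. coli strains in which the native enzyme is deleted and replaced by arabinose-inducible Mtb Asd, DapB, CysH or TrpD, each grown in its selective medium. Strains were screened against the Prestwick library at 0.1 mM and 1% DMSO in 384-well format at low and high arabinose induction. Growth is read as OD600 after 10 h in triplicate.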

Another experiment has as its system E. coli TESEC Mtb DapB. The settings on record: compound 0.1 mM. The procedure:
as §2

The subject of experiment [3] is E. coli TESEC Mtb Alr. The settings on record: compound 0.1 mM. The procedure:
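TESEC Mtb Alr E. coli (ΔaraC ΔtolC ΔentC Δalr ΔdadX, arabinose-inducible Mtb Alr) or the Alr+ wild-type control strain, grown in defined M9-fructose medium without D-alanine in 96-well plates with Prestwick library compounds at 0.1 mM and 1% DMSO. Low Alr induction is 0.1 µM arabinose and high induction is 10 mM arabinose.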
The source holds these as a separate data set.

Setting [4] is: arabinose 1000 nM, raw OD600 reference: median of DMSO wells 0.294, cell-free background 0.041.
The mark [5] stands for this setting: arabinose 10000 nM, raw OD600 reference: median of DMSO wells 0.264, cell-free background 0.041.
The mark [6] stands for this setting: arabinose 100000 nM, raw OD600 reference: median of DMSO wells 0.201, cell-free background 0.041.
[7] abbreviates: arabinose 1000000 nM, raw OD600 reference: median of DMSO wells 0.193, cell-free background 0.041.
The mark [8] stands for this setting: arabinose 10000000 nM, raw OD600 reference: median of DMSO wells 0.146, cell-free background 0.041.
Setting [9] is: arabinose induction (level): High, raw OD600 reference: median of DMSO wells 0.331, cell-free background 0.041.
[10] abbreviates: arabinose induction (level): Low, raw OD600 reference: median of DMSO wells 0.417, cell-free background 0.041.
Where [11] appears, read: arabinose induction (level): High, raw OD600 reference: median of DMSO wells […], cell-free background 0.041.
Setting [12] is: arabinose induction (level): Low, raw OD600 reference: median of DMSO wells 0.227, cell-free background 0.041.
[13] abbreviates: arabinose 100 nM, raw OD600 reference: median of DMSO wells 0.413, cell-free background 0.052.
Where [14] appears, read: arabinose 10000000 nM, raw OD600 reference: median of DMSO wells […], cell-free background 0.052.

Each structure is given as a SMILES string. Counter-ions that a name gives are not always drawn. ± gives the standard deviation of the averaged measurements.

Consider `Cc1cccc(C)c1NC(=O)CN1CCN(CCCC(c2ccc(F)cc2)c2ccc(F)cc2)CC1` [Lidoflazine], for which the growth in experiment [1] is 0.239 ± 0.0079; with E. coli TESEC Mtb Alr [2] (setting [4]), 0.311 ± 0.0035; in the experiment on E. coli TESEC Mtb Alr [2] (setting [5]) it was 0.263 ± 0.0048; with E. coli TESEC Mtb Alr [2] (setting [6]), 0.223 ± 0.018; in the experiment with E. coli TESEC Mtb Alr [2] (setting [7]) it was 0.174 ± 0.0022; with E. coli TESEC Mtb Alr [2] (setting [8]) it was 0.163 ± 0.0025. For the same compound, the growth in the experiment on E. coli TESEC Mtb Asd (setting [9]) is 0.333 ± 0.059; in the experiment on E. coli TESEC Mtb Asd (setting [10]) it was 0.361 ± 0.11; with E. coli TESEC Mtb DapB (setting [11]), 0.232 ± 0.026; with E. coli TESEC Mtb DapB (setting [12]), 0.227 ± 0.015; with E. coli TESEC Mtb Alr [3] (setting [13]), 0.4122 ± 0.0027; with E. coli TESEC Mtb Alr [3] (setting [14]), 0.379 ± 0.012.

Consider `CC(=O)c1ccc2c(c1)N(CCCN1CCC(CCO)CC1)c1ccccc1S2` [Piperacetazine], for which the growth in experiment [1] was found to be 0.161 ± 0.0078; in the experiment on E. coli TESEC Mtb Alr [2] (setting [4]), 0.183 ± 0.0095; in the experiment on E. coli TESEC Mtb Alr [2] (setting [5]), 0.276 ± 0.015; in the experiment on E. coli TESEC Mtb Alr [2] (setting [6]) it was 0.222 ± 0.0061; in the experiment with E. coli TESEC Mtb Alr [2] (setting [7]), 0.115 ± 0.0049; with E. coli TESEC Mtb Alr [2] (setting [8]), 0.133 ± 0.0052. The growth in the experiment on E. coli TESEC Mtb Asd (setting [9]) worked out at 0.175 ± 0.0042; in the experiment on E. coli TESEC Mtb Asd (setting [10]), 0.222 ± 0.015; in the experiment with E. coli TESEC Mtb DapB (setting [11]) it was 0.203 ± 0.016; in the experiment on E. coli TESEC Mtb DapB (setting [12]), 0.243 ± 0.023; in the experiment with E. coli TESEC Mtb Alr [3] (setting [13]), 0.3984 ± 0.0027; in the experiment on E. coli TESEC Mtb Alr [3] (setting [14]), 0.27 ± 0.039.

With `COc1cc(N)c(Cl)cc1C(=O)NC1CCN(Cc2ccccc2)CC1` [Clebopride maleate], the growth came to 0.19 ± 0.002 in experiment [1]; 0.263 ± 0.0076 with E. coli TESEC Mtb Alr [2] (setting [4]); 0.24 ± 0.005 in the experiment on E. coli TESEC Mtb Alr [2] (setting [5]); 0.171 ± 0.016 with E. coli TESEC Mtb Alr [2] (setting [6]); 0.132 ± 0.0034 with E. coli TESEC Mtb Alr [2] (setting [7]); 0.129 ± 0.0055 in the experiment with E. coli TESEC Mtb Alr [2] (setting [8]). The growth with E. coli TESEC Mtb Asd (setting [9]) stood at 0.163 ± 0.016; in the experiment with E. coli TESEC Mtb Asd (setting [10]), 0.277 ± 0.036; with E. coli TESEC Mtb DapB (setting [11]), 0.2 ± 0.011; in the experiment with E. coli TESEC Mtb DapB (setting [12]), 0.223 ± 0.031; with E. coli TESEC Mtb Alr [3] (setting [13]), 0.397 ± 0.0065; with E. coli TESEC Mtb Alr [3] (setting [14]), 0.314 ± 0.016.

Take `OC(c1cc(C(F)(F)F)nc2c(C(F)(F)F)cccc12)C1CCCCN1` (configuration not stated) [Mefloquine hydrochloride]: the growth turned out to be 0.0408 ± 0.00093 in experiment [1]; 0.0401 ± 0.0013 with E. coli TESEC Mtb Alr [2] (setting [4]); 0.0392 ± 0.0005 in the experiment on E. coli TESEC Mtb Alr [2] (setting [5]); 0.0403 ± 0.00056 with E. coli TESEC Mtb Alr [2] (setting [6]); 0.0392 ± 0.00017 with E. coli TESEC Mtb Alr [2] (setting [7]); 0.0398 ± 0.00036 in the experiment with E. coli TESEC Mtb Alr [2] (setting [8]). The growth in the experiment on E. coli TESEC Mtb Asd (setting [9]) was determined as 0.0511 ± 0.0036; in the experiment on E. coli TESEC Mtb Asd (setting [10]), 0.055 ± 0.0046; with E. coli TESEC Mtb DapB (setting [11]), 0.0464 ± 0.00035; in the experiment with E. coli TESEC Mtb DapB (setting [12]) it was 0.0483 ± 0.0032; with E. coli TESEC Mtb Alr [3] (setting [13]), 0.199 ± 0.23; in the experiment with E. coli TESEC Mtb Alr [3] (setting [14]) it was 0.0512 ± 0.00055.

`COc1cc(Cc2cnc(N)nc2N)cc(OC)c1OC` [Trimethoprim]: the growth in experiment [1] was 0.0601 ± 0.0005; in the experiment with E. coli TESEC Mtb Alr [2] (setting [4]), 0.04863 ± 0.00047; in the experiment with E. coli TESEC Mtb Alr [2] (setting [5]) it was 0.0442 ± 0.00076; in the experiment on E. coli TESEC Mtb Alr [2] (setting [6]) it was 0.04953 ± 0.00035; with E. coli TESEC Mtb Alr [2] (setting [7]), 0.04553 ± 0.0004; with E. coli TESEC Mtb Alr [2] (setting [8]) it was 0.0534 ± 0.00081. Further, the growth in the experiment on E. coli TESEC Mtb Asd (setting [9]) was determined as 0.0958 ± 0.044; in the experiment with E. coli TESEC Mtb Asd (setting [10]) it was 0.0867 ± 0.014; in the experiment on E. coli TESEC Mtb DapB (setting [11]), 0.0742 ± 0.0018; with E. coli TESEC Mtb DapB (setting [12]) it was 0.0572 ± 0.0041; in the experiment with E. coli TESEC Mtb Alr [3] (setting [13]), 0.0922 ± 0.026; with E. coli TESEC Mtb Alr [3] (setting [14]) it was 0.0701 ± 0.0035.

As to `CN(C)CCn1nnnc1SCC1=C(C(=O)O)N2C(=O)[C@@H](NC(=O)Cc3csc(N)n3)[C@H]2SC1` [Cefotiam hydrochloride], the growth was 0.11 ± 0.0087 in experiment [1]; 0.039 ± 0.0012 in the experiment on E. coli TESEC Mtb Alr [2] (setting [4]); 0.0413 ± 0.00046 with E. coli TESEC Mtb Alr [2] (setting [5]); 0.0507 ± 0.0078 in the experiment on E. coli TESEC Mtb Alr [2] (setting [6]); 0.045 ± 0.00078 with E. coli TESEC Mtb Alr [2] (setting [7]); 0.0878 ± 0.0087 with E. coli TESEC Mtb Alr [2] (setting [8]). Moreover, the growth is 0.265 ± 0.012 in the experiment on E. coli TESEC Mtb Asd (setting [9]); 0.34 ± 0.061 with E. coli TESEC Mtb Asd (setting [10]); 0.218 ± 0.018 in the experiment with E. coli TESEC Mtb DapB (setting [11]); 0.195 ± 0.019 in the experiment on E. coli TESEC Mtb DapB (setting [12]); 0.0473 ± 0.0012 with E. coli TESEC Mtb Alr [3] (setting [13]); 0.244 ± 0.049 in the experiment with E. coli TESEC Mtb Alr [3] (setting [14]).

For the origin of these results see the supplement of paper PMC9262897, “Low-cost anti-mycobacterial drug discovery using engineered E. coli” (Nature Communications, 2022).
